Assay outcomes (PubChem)
A selection: hits, their analogues and other compounds. The true share with any hit is near 5.7%.
AHR activator: AHR activators, primary screen, cell-based, luminescence, luciferase reporter, human. Aryl hydrocarbon receptor (Homo sapiens), P35869. AHR-responsive luciferase reporter cells. activation, % at 5 µM. actives 2.5% (n = 320,000); in the data active = activation above about 47%;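 also: 0% = vehicle wells and 100% = reference agonist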
Target sequence (P35869 whole entry, looked up): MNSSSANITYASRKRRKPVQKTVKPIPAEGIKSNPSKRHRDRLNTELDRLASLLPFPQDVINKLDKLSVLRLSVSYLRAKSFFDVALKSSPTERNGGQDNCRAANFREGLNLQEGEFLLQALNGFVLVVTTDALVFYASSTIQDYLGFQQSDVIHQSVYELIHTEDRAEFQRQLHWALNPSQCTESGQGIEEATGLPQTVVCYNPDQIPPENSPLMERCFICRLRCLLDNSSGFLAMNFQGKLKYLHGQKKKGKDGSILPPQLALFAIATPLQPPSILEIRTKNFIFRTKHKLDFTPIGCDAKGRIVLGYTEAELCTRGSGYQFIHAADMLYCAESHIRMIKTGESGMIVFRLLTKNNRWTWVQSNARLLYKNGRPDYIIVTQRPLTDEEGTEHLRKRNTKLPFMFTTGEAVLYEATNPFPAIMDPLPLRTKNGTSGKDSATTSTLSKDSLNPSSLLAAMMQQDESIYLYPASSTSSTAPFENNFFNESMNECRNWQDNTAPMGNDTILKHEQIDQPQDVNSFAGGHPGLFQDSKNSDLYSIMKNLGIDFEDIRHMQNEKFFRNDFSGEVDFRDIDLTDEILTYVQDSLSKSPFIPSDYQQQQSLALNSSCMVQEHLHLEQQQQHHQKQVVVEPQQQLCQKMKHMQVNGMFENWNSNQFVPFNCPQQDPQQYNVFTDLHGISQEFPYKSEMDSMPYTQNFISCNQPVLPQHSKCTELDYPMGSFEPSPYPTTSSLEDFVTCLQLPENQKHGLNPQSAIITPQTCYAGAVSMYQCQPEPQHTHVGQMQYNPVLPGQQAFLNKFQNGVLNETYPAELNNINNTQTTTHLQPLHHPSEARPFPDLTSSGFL
hcDAF-12 act: H. contortus DAF-12 nuclear receptor activators, primary screen, cell-based, luminescence, HEK293, lit1-tk-luc reporter; HEK293 hcDAF-12 lit1-tk-luc reporter; 0% DMSO, 100% Δ7-dafachronic acid; activation, % at 6.8 µM; actives 1.4% (n = 370,000);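 active = activation above the mean of all tested compounds plus 3 SD, cut at about 5.5% in these data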;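 also: 100% = response to 3 µM Δ7-dafachronic acid high control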
hgDAF12 agonist: H. glycines DAF-12 receptor agonists, primary screen, cell-based, luminescence, HEK293, GAL4 fusion, UAS-luciferase; Nuclear hormone receptor DAF-12 (Heterodera glycines), GAL4 fusion; activation, % at 6.8 µM; actives 1.8% (n = 370,000); HEK293 GAL4-hgDAF12 UAS-luciferase reporter, agonist luminescence; normalized to butyrate control;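 active = activation above a cutoff set at the mean of all screened compounds plus 3 SD, cut at about 10% in these data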;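 also: 0% = DMSO wells and 100% = sodium butyrate wells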
DAX1 inh-1: DAX1 (NR0B1) inhibitors, primary screen, cell-based, HEK293, Gal4-DAX1, luciferase luminescence. Nuclear receptor subfamily 0 group B member 1 (Homo sapiens), P51843. HEK293 Gal4-DAX1 luciferase reporter. inhibition, % at 6.75 µM. actives 0.99% (n = 340,000);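 active = inhibition above the mean over all tested compounds plus 3 SD, cut at about 4.2% in these data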;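 also: 0% = DAX1-transfected cells with DMSO and 100% = empty-vector control cells with DMSO; inhibition shows as a rise in luminescence from relieved DAX1 repression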
ssDAF-12 act: S. stercoralis DAF-12 nuclear receptor activators, primary screen, cell-based, luminescence, HEK293, GRIP1 co-expression, lit1-tk-luc; HEK293 ssDAF-12/GRIP1 lit1-tk-luc reporter; % of 3 µM dafachronic acid response; activation, % at 6.8 µM; actives 1% (n = 370,000); AID 652126, 2013;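 active = activation above the mean over all tested compounds plus 3 SD, cut at about 0.9% in these data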;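 also: 0% = DMSO-only wells and 100% = 3 µM delta7-dafachronic acid wells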
DAX1 inh-2: DAX1 (NR0B1) inhibitors on StAR promoter, primary screen, cell-based, luminescence, SF-1 (NR5A1), full-length DAX-1; HEK293T StAR-luciferase reporter, SF-1/DAX-1 repression relief; inhibition, % at 6.8 µM; actives 1.1% (n = 370,000); AID 652010, 2013;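 active = inhibition above the mean over all tested compounds plus 3 SD, cut at about 3.6% in these data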;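 also: 0% = DAX-1 cells with DMSO and 100% = cells lacking DAX-1 with DMSO; higher inhibition means more luminescence from relief of DAX-1 repression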
Active calls of the source: *; x = no result given.

SMILES | AHR activator | hcDAF-12 act | hgDAF12 agonist | DAX1 inh-1 | ssDAF-12 act | DAX1 inh-2
Cc1c(CN(C)Cc2cn(C)nc2-c2ccccc2F)[nH]c2ccccc12 | 48.0* | 1.2 | 0.3 | 0.9 | -0.6 | 0.3
CC(CCN1CCC(C(O)(c2ccccc2)c2ccccc2)CC1)Oc1ccc(C#N)cc1F (stereo unspecified) | x | 6.0* | -3.2 | x | -1.2 | 0.2
O=C(CCN1C(=O)/C(=C\c2cccc(Br)c2)SC1=S)NCCCN1CCOCC1 | 1.1 | 6.0* | 0.6 | 0.7 | -0.6 | 0.5
NC(=O)c1ccccc1OCC(=O)Nc1ccc2c(c1)OCCO2 | x | 4.7 | 8.5 | 0.7 | -0.5 | 4.5*
CCC(=O)Nc1ccc(S(=O)(=O)Nc2nccs2)cc1 | 1.8 | -0.2 | -0.3 | 4.3* | -0.1 | 0.6
CC(=O)Nc1nnc(SCC(=O)N2C(C)CCCC2C)s1 (stereo unspecified) | -0.6 | 0.1 | -0.8 | 0.4 | -1.1 | 0.3
CCOC(=O)c1sc(NC(=O)c2ccco2)nc1C | 9.8 | 1.8 | -0.7 | 1.3 | -1.1 | 0.9
CC(C)CNC(=S)N(Cc1ccco1)Cc1cc2cc3c(cc2[nH]c1=O)OCCO3 | 53.6* | -1.1 | 0.4 | -1.0 | -1.9 | -0.3
Cc1cc(=O)n2[nH]c(N)c(N=Nc3ccccc3F)c2n1 | 14.2 | 2.3 | 0.1 | 0.0 | -1.0 | -1.1
CCCCCC(=O)N1C[C@@H](O)[C@H](n2cc(COC(=O)c3ccccc3)nn2)C[C@@H]1c1ccc(Cl)cc1 | x | -2.4 | 1.7 | 0.2 | -1.1 | -1.1
Cc1ccnc(NC(=O)c2cccc(S(=O)(=O)NCc3ccccc3)c2)c1 | 13.1 | -0.9 | -3.4 | 0.8 | -1.3 | -2.8
O=C(Cc1ccccc1)NC(=S)Nc1cc(C(F)(F)F)ccc1Cl | 33.7 | 0.2 | 0.1 | -0.8 | -0.4 | -0.6
CCOC(=O)c1[nH]c2ccccc2c1NC(=O)CC | 59.9* | 6.1* | 4.6 | -0.4 | 0.4 | 1.1
Oc1c(/C=N/c2ncn[nH]2)ccc2ccccc12 | 19.6 | 1.9 | -0.5 | 0.1 | 1.2* | -0.3
CCOC(=O)c1[nH]c2ccccc2c1NC(=O)C(C)(C)C | 3.4 | -1.4 | -0.2 | 0.8 | -1.1 | 0.2
CCCCn1c(O)c(/C=C2\C=NN=C2c2ccccc2)sc1=S | 66.4* | 1.9 | -2.7 | 0.8 | -0.6 | -0.7
CCn1c(=O)cc(OCC(=O)N2CCN(c3ccc(F)cc3)CC2)c2ccccc21 | 54.0* | -0.9 | 0.7 | 2.0 | -0.6 | -0.4
CC(C)=CCC[C@](C)(O[C@@H]1O[C@H](CO[C@@H]2OC[C@@H](O)[C@H](O)[C@H]2O)[C@@H](O)[C@H](O)[C@H]1O)C1CC[C@]2(C)C1[C@H](O)CC1[C@@]3(C)CC[C@H](O[C@@H]4O[C@H](CO)[C@@H](O)[C@H](O)[C@H]4O)C(C)(C)C3CC[C@]12C (stereo partly specified) | 1.6 | 0.2 | 1.8 | -0.1 | -0.8 | 0.4
O=[N+]([O-])c1ccc(O)c(CSc2nnnn2-c2ccccc2)c1 | -1.0 | 0.9 | 0.7 | 1.3 | -1.3 | -0.3
CCC(Cc1ccccc1)NC(=O)Cn1ncc2ccsc2c1=O (stereo unspecified) | -1.9 | 5.9* | 11.4* | -0.3 | 1.0* | -0.3
Cn1cnnc1SCC(=O)Nc1ccccc1 | 2.9 | -0.3 | -0.5 | 0.7 | -1.4 | 1.4
CCn1c(=N)n(CC(=O)c2ccc(OC)cc2)c2ccccc21 | 66.4* | 1.5 | -0.4 | 0.5 | -0.7 | 1.0
CN(C)S(=O)(=O)Oc1cc(Cl)ccc1C(=O)Nc1ccc(F)cc1F | 74.0* | -1.6 | 1.6 | 0.8 | -0.8 | -0.1
CCn1c(CCl)nc2cc(S(=O)(=O)N3CCOCC3)ccc21 | 0.3 | -0.1 | -1.1 | x | -0.8 | -0.3
O=c1c2c3c(sc2nc(NCCOCCO)n1Cc1ccco1)CCCCC3 | 2.9 | -3.0 | -1.7 | 2.4 | -1.5 | -0.5
SMILES | AHR activator | hcDAF-12 act | hgDAF12 agonist | DAX1 inh-1 | ssDAF-12 act | DAX1 inh-2
Cc1ccc(C(=O)Nc2nccc(C)n2)cc1 | 6.7 | 1.6 | 7.1 | 4.8* | -0.9 | 0.2
N#C/C(=C\c1ccc(N2CCOCC2)o1)c1ccccc1 | -0.7 | -0.8 | -2.2 | -0.7 | -1.6 | -0.1
Cc1ccc(C)c(OC(=O)c2cccnc2Cl)c1C | 3.3 | -0.3 | 2.2 | -0.5 | -1.4 | 0.2
COc1ccc2nc(Nc3ccc4c(c3)OCO4)sc2c1 | 5.7 | 1.2 | 9.1 | 1.5 | -0.5 | 2.3
CSc1nc(/C=C2\C=Nc3ccccc32)c(O)n1C | 50.6* | 6.4* | 7.8 | 1.3 | 0.9* | -0.1
CN(C)Cc1nnnn1-c1cccc(-n2nnnc2CN(C)C)c1 | -1.1 | -1.0 | 3.0 | -0.4 | -0.9 | -0.5
Cc1ccc(-c2csc(NC(=O)c3c(C)noc3C)n2)cc1C | -0.3 | -1.3 | 5.0 | -1.0 | -1.0 | 1.1
O=C(NCc1cccnc1)c1cc(-c2ccccc2)on1 | 6.8 | 1.4 | 11.7* | 2.4 | -1.2 | 1.5
COc1cc(OC)c(C(=O)OCC(=O)N2CCN(S(=O)(=O)c3ccc(C)cc3C)CC2)cc1OC | x | -3.4 | -2.9 | 0.1 | -1.1 | 1.0
O=C(/C=C/c1ccc(Br)cc1)Nc1ccc(S(=O)(=O)Nc2ncccn2)cc1 | 0.7 | -0.4 | 0.3 | -1.2 | -1.1 | 0.9
Cc1cc(NC(=O)c2ccc(F)cc2)no1 | -4.7 | 4.3 | 3.9 | 2.5 | -0.9 | 0.8
CC(=O)N1N=C2c3ccccc3CCC2C1c1cccs1 (stereo unspecified) | 59.9* | 1.3 | -0.1 | x | 0.4 | 0.2
O=C(CSc1nc2ccsc2c(=O)n1NC(=O)c1ccccc1)Nc1nccs1 | -1.1 | 1.1 | 11.3* | 1.2 | -0.1 | 1.2
O=C(Nc1ccc(F)cc1F)c1ccc(-n2cccn2)nc1 | -9.6 | -1.4 | 3.1 | -0.6 | -1.7 | 0.0
Cc1ccc2nc(-c3ccc(NC(=O)CSc4nnc(-c5ccccc5)n4Cc4ccco4)cc3)sc2c1 | x | 0.6 | 11.7* | x | -0.9 | 1.8
COc1ccc(S(=O)(=O)Cc2ccc(C(=O)NCCCN3CCc4ccccc4C3)o2)cc1 | 0.4 | 5.8* | 2.6 | 2.1 | 3.5* | 0.5
COc1cc(C(=O)NCC(c2ccc(F)cc2)N2CCOCC2)ccc1OCc1ccccc1Cl (stereo unspecified) | -1.3 | -1.3 | -3.0 | 0.8 | -1.6 | -0.9
c1ccc(-n2nnc(-c3cccnc3)n2)cc1 | 43.1 | 3.6 | 11.4* | 3.4 | -0.1 | 0.8
CC1(C)C(=O)Nc2ccccc2N1C(=O)COC(=O)c1ccc(NC(N)=O)cc1 | x | 0.6 | -1.3 | -1.9 | -1.4 | -1.1
